NSD2 inh – blocks human histone methyltransferase NSD2; NSD2 peptide methylation, AlphaScreen, 120 min; inhibition, % at 12.5 µM; hit rate 0.54% among 310,000; in the data active means inhibition above about 50%
F508del corr – CFTR F508del correction in bronchial cells; CFBE cells, YFP halide quenching; stimulated with forskolin plus potentiator P3; % fluorescence drop versus neutral controls; activity (quench increase), % at 7.58 µM; hit rate 0.36% among 350,000; AID 720511;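 active means mean added fluorescence quench of at least 8% versus neutral control, with both replicates also reaching 8%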;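 further: cells transiently co-express mutant CFTR-F508del with the halide-sensitive YFP; corrector assay measuring rescue of mutant channel to the surface after 24 h compound exposure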
ALR H2O2 inh – human ALR oxidase inhibition via reduced H2O2. inhibition, % (test concentration not listed). purified ALR, DTT oxidation, H2O2 HRP-luminol luminescence. hit rate 3.8% among 290,000;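 active means mean replicate inhibition above about 79%, with every replicate also reaching it, limit read from the data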
PglD inh – blocks C. jejuni PglD acetyltransferase activity; purified PglD enzyme, DTNB colorimetric CoA detection; inhibition, % at 12.5 µM; hit rate 0.098% among 360,000; in the data active means inhibition above about 16%, passing the limit was not always enough
CASP6 VEID inh – inhibitors of human caspase-6. P55212. purified caspase-6, Z-VEID-R110 cleavage fluorescence. AID 686996. hit rate 0.53% among 350,000. inhibition, % at 12.5 µM;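 active means mean inhibition across replicates at least about 35%, with every replicate also reaching that limit, limit read from the data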;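 further: 0% = median of neutral control wells and 100% = no fluorescence left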
HIV Env fusion – HIV envelope-mediated fusion inhibition. HeLa-JRFL Env/CEM21 cell fusion, luciferase. inhibition, % at 12.3 µM. hit rate 1.1% among 360,000. AID 651610;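 active means mean replicate inhibition score of at least 50 and every replicate individually at or above 50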;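 further: 0% = plate neutral controls and 100% = maraviroc near 300 nM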
* marks the source's active call; other numbers are inactive results; ? = inconclusive; / = no result given; [ ] = dose if it differs, or a comment. Only some compounds are listed: those with a hit (about 4.1% of all), similar ones and a draw of the others.

SMILES	NSD2 inh	F508del corr	ALR H2O2 inh	PglD inh	CASP6 VEID inh	HIV Env fusion
COc1ccc(-c2ccc(SCC(=O)Nc3cccc(C(C)=O)c3)nn2)cc1OC	30	0	85*	3	1	-31
Cc1cccn2c(=O)c3cc(C#N)c(=NC(=O)c4ccccc4)n(Cc4ccco4)c3nc12	-1	0	89*	4	13	-14
C[C@@H]1CCCCO[C@H](CN(C)C(=O)CCC(F)(F)F)[C@H](C)CN([C@H](C)CO)C(=O)c2cc(NS(=O)(=O)c3cn(C)cn3)ccc2O1	/	-3	/	2	2	11[16.7 µM]
CC(=O)N(C)C[C@@H]1Oc2cc(/C=C/c3ccccc3)ccc2S(=O)(=O)N([C@H](C)CO)C[C@H]1C	/	2	/	14	0	26[16.7 µM]
Cn1ncc2c(Nc3ccc(O)cc3)nc(Cl)nc21	-1	1	91*	-4	0	-14
N#CCCN(C(=O)COC(=O)c1ccc2c(c1)OCO2)c1ccccc1	-1	0	-2	1	3	/
CCC(=O)Nc1ccc2c(c1)OC[C@H](C)N(CCc1ccccc1)C[C@H](C)[C@@H](OC)CN(C)C2=O	/	-2	/	/	1	/
COC(=O)NCC(c1ccco1)N1CCN(c2ccccc2)CC1 (configuration not stated)	7	2	96*	/	2	-4
CCCS(=O)(=O)N1CCC(C(=O)NCCN(CC)c2ccccc2)CC1	-3	/	71	4	/	/
Cc1ccc(CSC2=NCCN2C(=O)c2ccco2)cc1	/	-6	95*	-1	0	-23
CN1/C(=C\C=C2/SC(=S)N(CC(=O)O)C2=O)C(C)(C)c2ccccc21	30	16*	98*	/	-8	13
O=C(O)CN1C(=O)/C(=C/c2cccc(Cl)c2)Oc2ccccc21	-9	1	81*	0	0	8
CCOc1c(Br)cc(CNc2ccc3c(c2)OCCO3)cc1OC	4	/	47	10	/	/
COc1ccc(CCC(=O)NNC(=O)Nc2cccc(Cl)c2)cc1	2	3	0	1	1	8
CCC(=O)Nc1ccc(-c2csc(NNC(C)=O)n2)cc1	0	0	99*	/	-1	-15
CO[C@H]1CN(C)C(=O)c2ccc(NC(=O)Nc3cccc(F)c3)cc2OC[C@H](C)N(C)C[C@@H]1C	/	1	/	/	0	/
O=C(O)c1ccc(N/N=C/c2cc(Br)cs2)cc1	9	/	98*	0	4	21
CCSc1ncc(/C=N/Nc2ccc(Cl)cc2)n1C	0	/	?	-3	/	/
CC(C)NC(=O)N(C)C[C@H]1Oc2ccc(NC(=O)c3ccncc3)cc2CC(=O)N([C@H](C)CO)C[C@H]1C	/	-3	/	11	4	/
CCC(C)N(C(=O)c1csnn1)C(C(=O)NC1CCCC1)c1ccc(F)cc1 (configuration not stated)	-1	-1	-10	-7	0	26
COc1ccc([N+](=O)[O-])cc1NC1CCCCC1	2	/	99*	-2	/	33
O=C(O)c1ccccc1NC(c1ccccc1)c1ccc(Cl)cc1 (configuration not stated)	5	1	91*	/	7	7
CC(=O)/C(C#N)=C1\NC(=O)C(Cc2ccccc2C)S1 (configuration not stated)	-1	11*	18	4	5	-17
O=C(CNC(=O)c1cccnc1)N/N=C/c1ccc(O)cc1O	1	3	78*	-1	-1	16
O=C(CCc1ccccc1)NNC(=S)NC(=O)c1ccc(Cl)cc1	3	/	99*	/	/	9
SMILES	NSD2 inh	F508del corr	ALR H2O2 inh	PglD inh	CASP6 VEID inh	HIV Env fusion
COCC(=O)N1CC2(C1)[C@@H](c1ccc(-c3ccc(F)cc3)cc1)[C@H](CO)N2C(C)=O	/	1	/	/	/	/
CC(=O)N(C)C[C@H]1Oc2cc(C#CC3CC3)ccc2S(=O)(=O)N([C@@H](C)CO)C[C@H]1C	/	-4	/	/	/	9[16.7 µM]
Cc1ccc(NC(=O)COc2cccc(/C=C3\SC(=S)N(CCC(=O)O)C3=O)c2)cc1Cl	0	-1	10	/	42*	-15
CN(CCCC(=O)Nc1ccncc1)S(=O)(=O)c1ccc(Cl)cc1	-1	/	-8	-4	/	66*
COc1ccccc1-c1ccc2c(c1)C(C)(Cc1cc(Cl)ccc1C(F)(F)F)C(=O)N2 (configuration not stated)	-5	-3	/	2	-5	-3
COc1cccc2c1C(=O)c1c(O)c3c(c(O)c1C2=O)C[C@@](O)(C(C)=O)C[C@@H]3O[C@H]1C[C@H](N)[C@H](O)[C@H](C)O1	/	75*	/	-3	-82	/
Nc1ccc(S(=O)(=O)Nc2ncccn2)cc1	/	-6	2	6	1	0
COc1ccc(/C=C\c2nc(O)c([N+](=O)[O-])c(=O)[nH]2)cc1O	-1	2	62	-5	29	-14
COc1cccc(C(=O)NC(=S)Nc2ccc3oc(=O)ccc3c2)c1	-3	/	2	3	-2	-8
COc1c(-c2ccc(O)c(O)c2)oc2cc(O)cc(O)c2c1=O	/	0	98*	-6	48*	/
C[C@@H]1CN([C@@H](C)CO)C(=O)Cc2cc(NC(=O)Nc3ccc(F)cc3)ccc2O[C@H]1CN(C)Cc1ccc(C(F)(F)F)cc1	/	1	/	/	1	69*[16.7 µM]
C[C@H]1CN([C@@H](C)CO)S(=O)(=O)c2ccc(C3=CCCCC3)cc2O[C@H]1CN(C)CC1CC1	/	-1	/	/	/	-10[16.7 µM]
c1ccc(C2Nc3ccccc3C3OCCCC23)cc1 (configuration not stated)	-2	0	99*	-3	0	-7
COc1ccc(C(C(=O)NC2CCCC2)N(C(=O)c2ccoc2C)c2ccc(C)cc2)cc1 (configuration not stated)	0	/	-3	-3	/	90*
COc1ccccc1OC(=O)CCN1c2ccccc2Sc2ccccc21	-1	/	88*	/	/	/
CCCCc1nnc(NC(=O)CSc2nc(O)c(-c3ccccc3)c(=O)[nH]2)s1	-2	-1	59	/	1	2
CCCCn1c(SCC(=O)NC(C)CC)nc2ccc(N3CCOCC3)cc2c1=O (configuration not stated)	-1	/	-37	/	/	-38
